Among the test systems are DU-145 prostate; K-562 leukemia; MALME-3M melanoma; MDA-MB-231 breast; RXF 393 renal; SF-268 CNS; SF-295 CNS; SF-539 CNS; UACC-257 melanoma; M14 melanoma; HCT-15 colon; HT29 colon; SNB-75 CNS; SNB-19 CNS; U251 CNS; PC-3 prostate; SK-MEL-5 melanoma; UACC-62 melanoma; LOX IMVI melanoma; SK-MEL-28 melanoma.
Holding throughout (assay): NCI-60 one-dose screen, 48 h (100 = growth as untreated, 0 = no growth, -100 = all killed)
Holding throughout (details): 10 µM unless noted

“And” between values parts separate entries of the source, which are not always exact repeats. Equal entries are not always repeated. About 83,000 compounds went through this panel and 20% of them were active in at least one assay; those are over-represented in the sample as a whole.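 Values shown are percent growth following 48 h exposure of cells in 96-well plates to a single concentration of compound; below 10 was considered active.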 Unmarked numbers belong to inactive results. The source made the active and inactive calls.

Regarding `Cn1ncc2c(N)nc(Oc3ccccc3-c3ccccc3)nc21`, the growth is 73.1% in the assay with DU-145 prostate; 6.56% (active) in the assay with K-562 leukemia; 25.7% in the assay on MALME-3M melanoma; 43% in the assay with MDA-MB-231 breast; 25% with RXF 393 renal; 55.6% with SF-268 CNS. Besides, the growth was 27.2% in the assay on SF-295 CNS; 25.9% with SF-539 CNS; 63.5% with UACC-257 melanoma; 13.6% in the assay with M14 melanoma; 10.7% in the assay with HCT-15 colon; 14.9% in the assay on HT29 colon. The growth was 8.98% (active) in the assay on SNB-75 CNS; 33.8% with SNB-19 CNS; 32.6% in the assay with U251 CNS; 58.5% in the assay on PC-3 prostate; 0.935% (active) with SK-MEL-5 melanoma; 26.3% in the assay with UACC-62 melanoma. Further, the growth in the assay with LOX IMVI melanoma was 34.7%; in the assay with SK-MEL-28 melanoma, 53.7%.
As to `Cc1ccc(C(=O)Nc2cc(-n3cnc(F)c3)cc(C(F)(F)F)c2)cc1C#Cc1cnc2cccnn12`, the growth in the assay with DU-145 prostate was 80.9%; in the assay with K-562 leukemia, -9.19% (active); in the assay on MALME-3M melanoma, -3.1% (active); in the assay on MDA-MB-231 breast it was 49.2%; in the assay with RXF 393 renal, 57.9%; in the assay on SF-268 CNS it was 91.6%. Besides, the growth in the assay on SF-295 CNS is 63.9%; with SF-539 CNS, 3.39% (active); in the assay with UACC-257 melanoma, 58%; in the assay on M14 melanoma, 17.7%; in the assay with HCT-15 colon, 36.2%; in the assay on HT29 colon it was 35.4%. Besides, the growth in the assay on SNB-75 CNS is 132%; in the assay with SNB-19 CNS, 106%; in the assay with U251 CNS, 83.7%; in the assay with PC-3 prostate, 89.8%; with SK-MEL-5 melanoma it was 38.3%; in the assay on UACC-62 melanoma, 26%. Also, the growth with LOX IMVI melanoma is 22%; in the assay with SK-MEL-28 melanoma, 29.3%.
For `O=C(Nc1ccc(-c2ccc3c(c2)NC(=O)/C3=C\c2ccc[nH]2)cc1)Nc1ccc(Cl)c(C(F)(F)F)c1`, the growth with DU-145 prostate was 44.1%; in the assay on K-562 leukemia it was 15.2%; in the assay with MALME-3M melanoma, 64.4%; in the assay with MDA-MB-231 breast it was 72.2%; with RXF 393 renal it was 42.3%; in the assay with SF-268 CNS it was 46.3%. Also, the growth with SF-295 CNS was 38.4%; with SF-539 CNS, 44.2%; in the assay on UACC-257 melanoma, 24.5%; in the assay on M14 melanoma, 54.8%; in the assay on HCT-15 colon, 26.5%; in the assay with HT29 colon it was 17.4%. In addition, the growth in the assay on SNB-75 CNS was 38.5%; in the assay with SNB-19 CNS, 72.9%; in the assay with U251 CNS it was 37.9%; in the assay with PC-3 prostate, 39.5%; in the assay on SK-MEL-5 melanoma, 49.3%; in the assay on UACC-62 melanoma, 31.7%. For the same compound, the growth was 46.9% in the assay on LOX IMVI melanoma and 47.7% in the assay with SK-MEL-28 melanoma.
On to `FC(F)(F)c1cc2c(Cl)ncnc2n1CCN1CCOCC1`, for which the growth in the assay on DU-145 prostate is 73.6%; with K-562 leukemia, 0.361% (active); in the assay on MALME-3M melanoma it was 88.1%; with MDA-MB-231 breast it was 56.4%; in the assay with RXF 393 renal, 100%; in the assay on SF-268 CNS it was 64.5%. For the same compound, the growth with SF-295 CNS is 86.7%; in the assay with SF-539 CNS, 87%; in the assay with UACC-257 melanoma it was 75.5%; with M14 melanoma, 44.9%; in the assay on HCT-15 colon it was 2.39% (active); in the assay with HT29 colon, 81.2%. Besides, the growth in the assay with SNB-75 CNS was 53.5%; in the assay with SNB-19 CNS it was 43.4%; with U251 CNS, 78.5%; with PC-3 prostate it was 88.2%; in the assay with SK-MEL-5 melanoma, 88.2%; with UACC-62 melanoma it was 64.7%. Moreover, the figures for the growth in the assay with LOX IMVI melanoma and in the assay on SK-MEL-28 melanoma were -12.7% (active) and 74.1%, respectively.
Regarding `CS(=O)(=O)Nc1cccc(-n2c(COc3ccc(OC(F)(F)F)cc3)nc3ccccc32)c1`, the growth in the assay on DU-145 prostate is 105% and 121%; in the assay with K-562 leukemia, 82.2% and 107%; in the assay on MALME-3M melanoma, 89.6% and 102%; in the assay with MDA-MB-231 breast it was 92.4% and 110%; in the assay on RXF 393 renal, 85.8% and 110%; with SF-268 CNS, 90% and 113%. Moreover, the growth in the assay with SF-295 CNS is 92.7% and 100%; in the assay on SF-539 CNS it was 81.1% and 105%; in the assay with UACC-257 melanoma, 106% and 109%; in the assay with M14 melanoma, 114% and 107%; with HCT-15 colon, 94.6% and 105%; in the assay with HT29 colon, 103% and 114%. In addition, the growth with SNB-75 CNS is 55.4% and 95.4%; in the assay with SNB-19 CNS, 93.8% and 101%; in the assay on U251 CNS, 85% and 101%; in the assay with PC-3 prostate, 70.7% and 103%; in the assay on SK-MEL-5 melanoma, 78.8% and 106%; in the assay on UACC-62 melanoma, 72.3% and 107%. Also, the growth with LOX IMVI melanoma is 83.7% and 110%; with SK-MEL-28 melanoma it was 118% and 133%.
Regarding `Cc1cccc(NCC(=O)N2CCN(c3ncnc4c3cnn4-c3ccccc3)CC2)c1`, the growth in the assay on DU-145 prostate was 75.4%; in the assay on K-562 leukemia, 43.8%; with MALME-3M melanoma, 72.8%; in the assay on MDA-MB-231 breast it was 65%; in the assay with RXF 393 renal, 76.3%; with SF-268 CNS it was 73.3%. The growth in the assay on SF-295 CNS is 46.6%; with SF-539 CNS it was 59.9%; with UACC-257 melanoma it was 66.9%; in the assay with M14 melanoma it was 62.2%; in the assay on HCT-15 colon, 72.9%; in the assay with HT29 colon, 83.5%. For the same compound, the growth in the assay on SNB-75 CNS is 53.5%; with SNB-19 CNS it was 88.9%; in the assay on U251 CNS, 87.1%; in the assay with PC-3 prostate, 70%; in the assay with SK-MEL-5 melanoma, 37.5%; with UACC-62 melanoma it was 34.6%. For the same compound, the growth was 53.8% with LOX IMVI melanoma and 59% with SK-MEL-28 melanoma.
As to `Cn1cc(-c2cc(N)n3nc(-c4c[nH]c5ccc(Cl)cc45)cc3n2)c2cc(Br)cnc21`, the growth with DU-145 prostate is -71.6% (active); in the assay with K-562 leukemia, -63.7% (active); in the assay on MALME-3M melanoma, -79.1% (active); in the assay on MDA-MB-231 breast, -73.4% (active); in the assay on RXF 393 renal, -70.4% (active); with SF-268 CNS, 9.71% (active). In addition, the growth with SF-295 CNS is -50.9% (active); in the assay on SF-539 CNS it was -91.1% (active); in the assay on UACC-257 melanoma, -55% (active); in the assay with M14 melanoma, -92.4% (active); with HCT-15 colon it was -80.2% (active); in the assay on HT29 colon, -72% (active). For the same compound, the growth in the assay on SNB-75 CNS is -24.4% (active); in the assay on SNB-19 CNS, 2.78% (active); in the assay on U251 CNS it was -73.9% (active); in the assay with PC-3 prostate, -52.4% (active); in the assay with SK-MEL-5 melanoma it was -57% (active); in the assay with UACC-62 melanoma, -59.6% (active). Moreover, the growth with LOX IMVI melanoma was -93.3% (active); in the assay on SK-MEL-28 melanoma, -25.9% (active).
Take `OC(c1ccccc1)(c1ccccc1)C1CCN(c2ccc3nnc(Cl)n3n2)CC1`: the growth in the assay on DU-145 prostate was 54.6%; in the assay with K-562 leukemia, 10.7%; in the assay with MALME-3M melanoma, 26.8%; in the assay on MDA-MB-231 breast, 68%; in the assay with RXF 393 renal, 32.8%; in the assay on SF-268 CNS, 63.7%. The growth was 19% in the assay with SF-295 CNS; 51.8% in the assay on SF-539 CNS; 72.9% in the assay on UACC-257 melanoma; 39.2% with M14 melanoma; 18.1% in the assay on HCT-15 colon; 26.8% in the assay on HT29 colon. Moreover, the growth with SNB-75 CNS is 61.3%; in the assay with SNB-19 CNS, 63.3%; in the assay with U251 CNS it was 45.9%; in the assay on PC-3 prostate it was 16.2%; with SK-MEL-5 melanoma it was -84.6% (active); with UACC-62 melanoma, 54.5%. The growth in the assay on LOX IMVI melanoma was 38.3%; with SK-MEL-28 melanoma, 52.2%.
